Measured values taken from ChEMBL document CHEMBL3433997, “St. Jude Leishmania screening dataset” (2016).

Legend:
Type in all cases: functional
[1] = target: Solute carrier family 2, facilitated glucose transporter member 1 (Homo sapiens) (UniProt P11166); test: ST_JUDE_LEISH: Cytotoxicity at 2uM final concentration against transgenic Leishmania Mexicana promastigotes LmGLUT1 that are glucose transport deficient and complemented with the human glucose transporter GLUT1. Activity is measured by DNA content using SYBR green in vitro
[2] = target: Hexose transporter 1 (Plasmodium falciparum) (UniProt O97467); test: ST_JUDE_LEISH: Cytotoxicity at 2uM final concentration against transgenic Leishmania Mexicana promastigotes LmPfHT that are glucose transport deficient and complemented with the Plasmodium falciparum hexose transporter. Activity is measured by DNA content using SYBR green in vitro
[3] = target: Glucose transporter (Leishmania mexicana) (UniProt O61059); test: ST_JUDE_LEISH: Cytotoxicity at 2uM final concentration against transgenic Leishmania Mexicana promastigotes LmGT2 that are glucose transport deficient and complemented with the L. Mexicana glucose transporter 2. Activity is measured by DNA content using SYBR green in vitro

Chain of Solute carrier family 2, facilitated glucose transporter member 1 (Homo sapiens) (P11166 whole entry): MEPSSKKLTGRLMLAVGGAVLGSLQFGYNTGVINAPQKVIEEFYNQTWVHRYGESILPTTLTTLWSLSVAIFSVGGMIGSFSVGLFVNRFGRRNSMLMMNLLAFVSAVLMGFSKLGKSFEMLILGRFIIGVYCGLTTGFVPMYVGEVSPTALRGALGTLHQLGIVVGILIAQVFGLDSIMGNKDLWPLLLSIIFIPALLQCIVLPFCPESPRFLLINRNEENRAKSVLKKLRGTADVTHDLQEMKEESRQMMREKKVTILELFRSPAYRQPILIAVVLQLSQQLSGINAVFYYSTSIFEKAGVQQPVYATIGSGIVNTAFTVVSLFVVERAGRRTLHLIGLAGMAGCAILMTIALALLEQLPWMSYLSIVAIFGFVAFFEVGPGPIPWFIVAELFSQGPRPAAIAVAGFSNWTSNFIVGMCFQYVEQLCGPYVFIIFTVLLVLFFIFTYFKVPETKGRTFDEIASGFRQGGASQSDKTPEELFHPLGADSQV

| SMILES | inhibition [1] [%] | inhibition [2] [%] | inhibition [3] [%] |
| --- | --- | --- | --- |
| NC(=O)C1CCN(Cc2cccc(-c3cccc(-c4nc5cc(C(F)(F)F)ccc5[nH]4)c3)c2)CC1 | 13.1 | 11.4 | 10.3 |
| Cc1ccc(NC(=O)c2ccc(CN3CCCN(CC4CCCCC4)CC3)cc2)cc1F | 8.8 | 6.75 | 11.2 |
| O=c1cc(NCCCNCc2cc(Cl)cc(Cl)c2OCc2ccc(Cl)cc2)[nH]c2ccccc12 | 1.67 | 0.9 | 3.19 |
| COc1cc2nc(N3CCC(CNC(=O)c4cccc5cccnc45)CC3)nc(N)c2cc1OC | 5.61 | 4.14 | 3.91 |
| COc1cc2c(cc1C(F)(F)F)N(C(=O)Nc1ccc(Br)cn1)CC2 | -0.2 | 0.68 | -1.31 |
| CCCC(C)Nc1nc(C)cc(NCCC(=O)Nc2ccc(OC)cc2)n1 (stereo unspecified) | 1.95 | 0.08 | -0.58 |
| CCCOC(=O)c1ccc(OCCCON2C(=N)N=C(N)NC2(C)C)cc1 | 2.28 | -0.38 | 5.01 |
| O=[N+]([O-])c1ccc(-n2nc(Cc3ccccc3)n(Cc3cccc(F)c3)c2=S)c(C(F)(F)F)c1 | 2.84 | 3.14 | -0.25 |
| CN(C)CCOc1cc(NC(=O)Nc2ccc(-c3ccccc3)cc2)ccc1I | 12.5 | 12.7 | 12.6 |
| COc1cc(CCCOc2c(N)nc(N)nc2N)cc(OC)c1OC | 4.82 | 3.75 | 3.79 |
| Fc1ccc2[nH]c3c(NCCCN4CCOCC4)ncnc3c2c1 | 1.79 | 0.7 | -0.69 |
| CCNc1cc(C(=O)N[C@@H](Cc2ccccc2)[C@H](O)CNC(C)CC(C)C)c(F)c(N2CCCCS2(=O)=O)c1 (stereo partly specified) | 2.89 | 3.43 | 2.55 |
